Among the data in article PMC11006913 are binding signal values, retold here.

Experiment in all cases: PBM; 200 nM protein, PBS
Holding throughout (conditions): dsDNA, one strand shown

In experiment [1] the target is HESX1 (Homo sapiens, UniProt Q9UBX0 95-180, R165K).
Experiment [2] has as its target SHOX (Homo sapiens, UniProt O15266 103-189).
Experiment [3] deals with ALX4 (Homo sapiens, UniProt Q9H161 200-286).
For experiment [4], the target named is PRRX1 (Homo sapiens, UniProt P54821 80-166, F113S).
Experiment [5] addresses ALX4 (Homo sapiens, UniProt Q9H161 200-286, Q225E).
The target in experiment [6] is HESX1 (Homo sapiens, UniProt Q9UBX0 95-180).
In experiment [7] the target is MSX2 (Homo sapiens, UniProt P35548 130-214, R199I).
For experiment [8], the target named is ALX1 (Homo sapiens, UniProt Q15699 118-204, L144V).
The target of experiment [9] is SHOX (Homo sapiens, UniProt O15266 103-189, R173C).
Experiment [10] deals with ALX1 (Homo sapiens, UniProt Q15699 118-204, L144R).
The target of experiment [11] is PROP1 (Homo sapiens, UniProt O75360 56-141).
For experiment [12], the target named is HESX1 (Homo sapiens, UniProt Q9UBX0 95-180, R109Q).
For experiment [13], the target named is PROP1 (Homo sapiens, UniProt O75360 56-141, R99H).
For experiment [14], the target named is ALX3 (Homo sapiens, UniProt O95076 139-225, L168Q).
Experiment [15] deals with HESX1 (Homo sapiens, UniProt Q9UBX0 95-180, P111T).
Experiment [16] has as its target PROP1 (Homo sapiens, UniProt O75360 56-141, F88S).
Experiment [17] has as its target HESX1 (Homo sapiens, UniProt Q9UBX0 95-180, F115L).
Experiment [18] addresses ALX1 (Homo sapiens, UniProt Q15699 118-204).
The target of experiment [19] is PRRX1 (Homo sapiens, UniProt P54821 80-166).
Experiment [20] addresses MSX2 (Homo sapiens, UniProt P35548 130-214, F161Y).

Sequence of SHOX (Homo sapiens, UniProt O15266 103-189, R173C) (O15266 103-189 R173C): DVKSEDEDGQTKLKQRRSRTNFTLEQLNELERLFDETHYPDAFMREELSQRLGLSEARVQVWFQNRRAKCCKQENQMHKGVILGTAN
Sequence of ALX4 (Homo sapiens, UniProt Q9H161 200-286) (Q9H161 200-286): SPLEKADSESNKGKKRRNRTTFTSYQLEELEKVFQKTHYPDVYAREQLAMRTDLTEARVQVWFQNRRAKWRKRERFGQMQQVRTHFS
Sequence of ALX4 (Homo sapiens, UniProt Q9H161 200-286, Q225E) (Q9H161 200-286 Q225E): as the sequence (Q9H161 200-286) above, with Q26E counted along it
Sequence of SHOX (Homo sapiens, UniProt O15266 103-189) (O15266 103-189): as the sequence (O15266 103-189 R173C) above, with C71R counted along it
Sequence of HESX1 (Homo sapiens, UniProt Q9UBX0 95-180, R109Q) (Q9UBX0 95-180 R109Q): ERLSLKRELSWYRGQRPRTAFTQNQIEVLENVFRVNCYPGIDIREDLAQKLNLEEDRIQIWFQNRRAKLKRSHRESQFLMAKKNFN
Sequence of ALX1 (Homo sapiens, UniProt Q15699 118-204, L144V) (Q15699 118-204 L144V): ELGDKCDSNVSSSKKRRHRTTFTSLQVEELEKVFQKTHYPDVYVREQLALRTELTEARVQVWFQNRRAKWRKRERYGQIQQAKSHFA
Sequence of HESX1 (Homo sapiens, UniProt Q9UBX0 95-180, P111T) (Q9UBX0 95-180 P111T): as the sequence (Q9UBX0 95-180 R109Q) above, with Q15R, P17T counted along it
Sequence of PROP1 (Homo sapiens, UniProt O75360 56-141, R99H) (O75360 56-141 R99H): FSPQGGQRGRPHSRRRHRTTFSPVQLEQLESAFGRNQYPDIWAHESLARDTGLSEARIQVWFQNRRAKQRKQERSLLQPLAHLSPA
Sequence of HESX1 (Homo sapiens, UniProt Q9UBX0 95-180) (Q9UBX0 95-180): as the sequence (Q9UBX0 95-180 R109Q) above, with Q15R counted along it
Sequence of ALX1 (Homo sapiens, UniProt Q15699 118-204) (Q15699 118-204): as the sequence (Q15699 118-204 L144V) above, with V27L counted along it
Sequence of PRRX1 (Homo sapiens, UniProt P54821 80-166) (P54821 80-166): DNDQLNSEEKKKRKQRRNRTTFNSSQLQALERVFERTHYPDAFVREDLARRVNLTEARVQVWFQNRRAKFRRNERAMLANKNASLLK
Sequence of HESX1 (Homo sapiens, UniProt Q9UBX0 95-180, F115L) (Q9UBX0 95-180 F115L): as the sequence (Q9UBX0 95-180 R109Q) above, with Q15R, F21L counted along it
Sequence of ALX3 (O95076 139-225 L168Q): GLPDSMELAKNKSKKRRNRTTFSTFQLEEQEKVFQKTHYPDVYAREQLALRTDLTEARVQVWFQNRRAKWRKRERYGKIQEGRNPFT
Sequence of HESX1 (Homo sapiens, UniProt Q9UBX0 95-180, R165K) (Q9UBX0 95-180 R165K): as the sequence (Q9UBX0 95-180 R109Q) above, with Q15R, R71K counted along it
Sequence of PROP1 (Homo sapiens, UniProt O75360 56-141, F88S) (O75360 56-141 F88S): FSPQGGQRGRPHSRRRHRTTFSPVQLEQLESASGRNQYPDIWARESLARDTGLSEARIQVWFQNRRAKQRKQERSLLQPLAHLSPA
Sequence of ALX1 (Homo sapiens, UniProt Q15699 118-204, L144R) (Q15699 118-204 L144R): as the sequence (Q15699 118-204 L144V) above, with V27R counted along it
Sequence of PROP1 (Homo sapiens, UniProt O75360 56-141) (O75360 56-141): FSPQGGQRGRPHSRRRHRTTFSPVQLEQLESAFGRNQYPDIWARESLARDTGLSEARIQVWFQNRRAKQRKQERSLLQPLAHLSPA
Sequence of MSX2 (Homo sapiens, UniProt P35548 130-214, R199I) (P35548 130-214 R199I): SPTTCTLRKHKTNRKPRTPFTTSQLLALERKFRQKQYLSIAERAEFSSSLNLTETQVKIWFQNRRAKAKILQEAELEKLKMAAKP
Sequence of PRRX1 (Homo sapiens, UniProt P54821 80-166, F113S) (P54821 80-166 F113S): as the sequence (P54821 80-166) above, with F34S counted along it
Sequence of MSX2 (Homo sapiens, UniProt P35548 130-214, F161Y) (P35548 130-214 F161Y): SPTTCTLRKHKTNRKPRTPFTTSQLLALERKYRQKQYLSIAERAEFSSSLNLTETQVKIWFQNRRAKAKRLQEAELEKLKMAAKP

As to AATTAACG, the binding signal in experiment [1] was 11.7 upbm affinity estimate (log intensity, higher = more binding, comparable within an allelic series); in experiment [2], 11.6 upbm affinity estimate (log intensity, higher = more binding, comparable within an allelic series); in [3], 13.9 upbm affinity estimate (log intensity, higher = more binding, comparable within an allelic series); in experiment [4], 11.1 upbm affinity estimate (log intensity, higher = more binding, comparable within an allelic series); in experiment [5], 13 upbm affinity estimate (log intensity, higher = more binding, comparable within an allelic series); in [6] it was 11.7 upbm affinity estimate (log intensity, higher = more binding, comparable within an allelic series). The binding signal was 12.2 upbm affinity estimate (log intensity, higher = more binding, comparable within an allelic series) in experiment [7]; 11.6 upbm affinity estimate (log intensity, higher = more binding, comparable within an allelic series) in [8]; 9.39 upbm affinity estimate (log intensity, higher = more binding, comparable within an allelic series) in [9]; 11.2 upbm affinity estimate (log intensity, higher = more binding, comparable within an allelic series) in experiment [10]; 11.3 upbm affinity estimate (log intensity, higher = more binding, comparable within an allelic series) in experiment [11]; 8.98 upbm affinity estimate (log intensity, higher = more binding, comparable within an allelic series) in experiment [12]. The binding signal in [13] is 11.2 upbm affinity estimate (log intensity, higher = more binding, comparable within an allelic series); in experiment [14], 10.5 upbm affinity estimate (log intensity, higher = more binding, comparable within an allelic series); in experiment [15], 10.4 upbm affinity estimate (log intensity, higher = more binding, comparable within an allelic series); in experiment [16], 7.84 upbm affinity estimate (log intensity, higher = more binding, comparable within an allelic series); in experiment [17], 7.64 upbm affinity estimate (log intensity, higher = more binding, comparable within an allelic series); in experiment [18], 12.2 upbm affinity estimate (log intensity, higher = more binding, comparable within an allelic series). Further, in [19], the binding signal is 13.3 upbm affinity estimate (log intensity, higher = more binding, comparable within an allelic series).
Regarding CAATTAGA, the binding signal is 12.3 upbm affinity estimate (log intensity, higher = more binding, comparable within an allelic series) in [1]; 11.9 upbm affinity estimate (log intensity, higher = more binding, comparable within an allelic series) in [2]; 13.8 upbm affinity estimate (log intensity, higher = more binding, comparable within an allelic series) in [3]; 10.9 upbm affinity estimate (log intensity, higher = more binding, comparable within an allelic series) in experiment [4]; 12.8 upbm affinity estimate (log intensity, higher = more binding, comparable within an allelic series) in experiment [5]; 12.5 upbm affinity estimate (log intensity, higher = more binding, comparable within an allelic series) in experiment [6]. The binding signal in experiment [7] is 12.6 upbm affinity estimate (log intensity, higher = more binding, comparable within an allelic series); in experiment [8], 11.4 upbm affinity estimate (log intensity, higher = more binding, comparable within an allelic series); in [9], 9.38 upbm affinity estimate (log intensity, higher = more binding, comparable within an allelic series); in experiment [10], 11.1 upbm affinity estimate (log intensity, higher = more binding, comparable within an allelic series); in experiment [11], 11.4 upbm affinity estimate (log intensity, higher = more binding, comparable within an allelic series); in experiment [12] it was 8.75 upbm affinity estimate (log intensity, higher = more binding, comparable within an allelic series). Further, the binding signal in experiment [13] is 11.4 upbm affinity estimate (log intensity, higher = more binding, comparable within an allelic series); in [14], 10.4 upbm affinity estimate (log intensity, higher = more binding, comparable within an allelic series); in experiment [15] it was 10.9 upbm affinity estimate (log intensity, higher = more binding, comparable within an allelic series); in [16], 7.51 upbm affinity estimate (log intensity, higher = more binding, comparable within an allelic series); in [20] it was 13.4 upbm affinity estimate (log intensity, higher = more binding, comparable within an allelic series); in experiment [17] it was 7.65 upbm affinity estimate (log intensity, higher = more binding, comparable within an allelic series). Further, the binding signal was 12.2 upbm affinity estimate (log intensity, higher = more binding, comparable within an allelic series) in experiment [18] and 13.2 upbm affinity estimate (log intensity, higher = more binding, comparable within an allelic series) in experiment [19].
In the case of GAGGGGGC, the binding signal in experiment [1] is 6.47 upbm affinity estimate (log intensity, higher = more binding, comparable within an allelic series); in experiment [6] it was 6.37 upbm affinity estimate (log intensity, higher = more binding, comparable within an allelic series); in experiment [12], 6.41 upbm affinity estimate (log intensity, higher = more binding, comparable within an allelic series); in experiment [15], 6.44 upbm affinity estimate (log intensity, higher = more binding, comparable within an allelic series); in experiment [17] it was 6.41 upbm affinity estimate (log intensity, higher = more binding, comparable within an allelic series).
For CCAATTAG, the binding signal in [1] was 13.5 upbm affinity estimate (log intensity, higher = more binding, comparable within an allelic series); in [2], 12.8 upbm affinity estimate (log intensity, higher = more binding, comparable within an allelic series); in [3] it was 14.1 upbm affinity estimate (log intensity, higher = more binding, comparable within an allelic series); in [4], 11.2 upbm affinity estimate (log intensity, higher = more binding, comparable within an allelic series); in experiment [5], 13.6 upbm affinity estimate (log intensity, higher = more binding, comparable within an allelic series); in experiment [6], 13.4 upbm affinity estimate (log intensity, higher = more binding, comparable within an allelic series). The binding signal is 13.1 upbm affinity estimate (log intensity, higher = more binding, comparable within an allelic series) in experiment [7]; 12 upbm affinity estimate (log intensity, higher = more binding, comparable within an allelic series) in experiment [8]; 10.3 upbm affinity estimate (log intensity, higher = more binding, comparable within an allelic series) in experiment [9]; 11.7 upbm affinity estimate (log intensity, higher = more binding, comparable within an allelic series) in experiment [10]; 11.9 upbm affinity estimate (log intensity, higher = more binding, comparable within an allelic series) in experiment [11]; 10.5 upbm affinity estimate (log intensity, higher = more binding, comparable within an allelic series) in experiment [12]. Further, the binding signal in [13] was 12.1 upbm affinity estimate (log intensity, higher = more binding, comparable within an allelic series); in [14] it was 10.9 upbm affinity estimate (log intensity, higher = more binding, comparable within an allelic series); in [15] it was 12.2 upbm affinity estimate (log intensity, higher = more binding, comparable within an allelic series); in experiment [16], 7.63 upbm affinity estimate (log intensity, higher = more binding, comparable within an allelic series); in experiment [20], 13.7 upbm affinity estimate (log intensity, higher = more binding, comparable within an allelic series); in experiment [17], 8.12 upbm affinity estimate (log intensity, higher = more binding, comparable within an allelic series). The binding signal in experiment [18] was 12.7 upbm affinity estimate (log intensity, higher = more binding, comparable within an allelic series); in experiment [19], 13.4 upbm affinity estimate (log intensity, higher = more binding, comparable within an allelic series).
For ATTAATGC, the binding signal in [1] was 8.93 upbm affinity estimate (log intensity, higher = more binding, comparable within an allelic series); in [6], 9.02 upbm affinity estimate (log intensity, higher = more binding, comparable within an allelic series).
